From PubChem BioAssay come the findings set out here.

One may read the inhibition as the change of the read-out against control, counted positive when it falls.

Active and inactive are the calls of the source.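 How the source made its calls, unless noted: active means fluorescence slope higher than the sample average by over 3 SD (cut at about -0.22 in these data, passing the limit was not always enough); inactive means the rest.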

A short description of test [1]: inhibitors of TNFa-induced NFkB p65 translocation, primary screen, imaging, HUVEC, MLSMR starter and 10KST1 sets (AID 438;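 active means inhibition above 20% together with a positive visual image hit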;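 further: compound added about 3h40 before a 20 min TNFalpha stimulation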;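 on inhibition: signal is the nuclear over cytoplasmic p65 intensity ratio per well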). The following applies: HUVEC TNFa-induced p65 nuclear translocation; cell count: measured here: nuclei count (cytotoxicity indicator), at 2.08 µM; inhibition: at 2 µM, stronger effect = higher value, 0% TNFa-plus-vehicle, 100% no-TNFa wells.
The nature of test [2]: inhibitors of mutant huntingtin aggregation, primary screen, imaging, exon1htt(103Q)mCFP cells, high-content imaging (AID 483;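 active means visual image review flags a hit and inhibition of aggregation exceeds 20%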;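 further: compound exposure lasted 3 days before fixation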;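 on nuclei count: percent of the per-plate median nuclei count of sample wells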). Conditions: exon1htt(103Q)mCFP cell line, aggregate imaging, at 2 µM; inhibition of aggregation: stronger effect = higher value; nuclei count: measured here: cell count, toxicity.
A short description of test [3]: inhibitors of E-selectin induction by TNFa, primary screen, imaging, HUVEC, immunofluorescence, MLSMR starter and 10KST1 sets (AID 487;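 active means visually confirmed hit in the image check and inhibition above 20%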;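 on inhibition: signal is fraction of cell area covered by stained E-selectin grains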;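 on nuclei count: 100% = median nuclei count of all wells on the same plate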). The following applies: HUVEC TNFalpha-induced E-selectin immunofluorescence imaging, at 2 µM; inhibition: stronger effect = higher value; nuclei count: measured here: cell number, toxicity.
Test [4] deals with Voltage-gated potassium channel subunit beta-2 (Rattus norvegicus) (UniProt P62483). Kind of test: KvBeta enzyme negative modulators, primary screen, biochemical, NADPH fluorescence (AID 622).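 Further: slope of raw intensity against log time taken from 70 to 1610 s.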 The following applies: recombinant KvBeta, 4-cyanobenzaldehyde reduction, at 10 µM, stronger effect = higher value.
For test [5] the target is unchanged. Put plainly: KvBeta positive modulators, primary screen, biochemical, NADPH fluorescence (AID 623;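 active means NADPH fluorescence slope more negative than the mean of all samples by about 3 SD, 99.7% confidence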;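 further: fluorescence intensity change per second fitted from 20 to 320 s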). Conditions: Recombinant KvBeta, NADPH fluorescence decrease slope, 10 min; at 10 µM; stronger effect = lower value.
In test [6] the target is Alpha-2C adrenergic receptor (Homo sapiens) (UniProt P18825). Put plainly: modulators of alpha2C/GIRK thallium flux, primary screen, cell-based, HEK293 alpha2C/GIRK1/2 (AID 624;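 active means fluorescence slope after compound addition differing from the mean of all screened samples at 99.7% confidence, in either direction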;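 further: slope of fluorescence ratio to pre-addition baseline per second over 15 to 24 s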). The following applies: thallium flux BTC fluorescence, at 10 µM, actives lie on both sides.
A short description of test [7]: inhibitors of Sendai virus-induced IRF3 signaling, primary screen, TLR/RLR signaling modifier project, cell-based, Sendai virus stimulus, luciferase, 10K MLSCN set (AID 602276;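 active means inhibition at or above 50% at 10 µM; inactive means inhibition below 50%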;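 further: firefly luciferase from ISG56 promoter only with Renilla not read in this screen; 0% = Sendai virus plus DMSO and 100% = medium plus DMSO without virus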). Conditions: HEK293 RL24 IRF3 luciferase reporter, at 10 µM, stronger effect = higher value. A general note: Reporter assays use an easily measured gene product as a stand-in for the process of interest.

Test [8] in a line: inhibitors of poly I:C-induced TLR3 signaling, primary screen, cell-based, poly I:C stimulus, luciferase, 10K MLSCN set (AID 602277;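 active means inhibition of the reporter signal at or above 50%; inactive means inhibition below 50%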). The following applies: HEK293-TLR3 RL24 IRF3 luciferase reporter, at 10 µM, stronger effect = higher value.

Sequence of Alpha-2C adrenergic receptor (Homo sapiens) (P18825 whole entry, looked up): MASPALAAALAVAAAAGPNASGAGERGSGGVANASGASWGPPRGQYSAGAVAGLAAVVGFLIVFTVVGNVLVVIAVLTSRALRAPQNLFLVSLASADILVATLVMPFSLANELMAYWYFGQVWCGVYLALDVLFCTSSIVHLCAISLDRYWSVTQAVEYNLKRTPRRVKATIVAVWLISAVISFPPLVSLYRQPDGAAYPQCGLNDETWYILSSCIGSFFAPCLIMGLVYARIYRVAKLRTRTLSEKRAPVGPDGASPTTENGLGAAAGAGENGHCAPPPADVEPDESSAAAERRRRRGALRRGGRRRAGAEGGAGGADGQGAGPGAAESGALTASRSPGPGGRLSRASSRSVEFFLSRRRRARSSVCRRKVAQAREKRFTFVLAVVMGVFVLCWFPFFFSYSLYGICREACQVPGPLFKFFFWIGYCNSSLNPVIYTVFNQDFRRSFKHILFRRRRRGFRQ
Sequence of Voltage-gated potassium channel subunit beta-2 (Rattus norvegicus) (P62483 whole entry, looked up): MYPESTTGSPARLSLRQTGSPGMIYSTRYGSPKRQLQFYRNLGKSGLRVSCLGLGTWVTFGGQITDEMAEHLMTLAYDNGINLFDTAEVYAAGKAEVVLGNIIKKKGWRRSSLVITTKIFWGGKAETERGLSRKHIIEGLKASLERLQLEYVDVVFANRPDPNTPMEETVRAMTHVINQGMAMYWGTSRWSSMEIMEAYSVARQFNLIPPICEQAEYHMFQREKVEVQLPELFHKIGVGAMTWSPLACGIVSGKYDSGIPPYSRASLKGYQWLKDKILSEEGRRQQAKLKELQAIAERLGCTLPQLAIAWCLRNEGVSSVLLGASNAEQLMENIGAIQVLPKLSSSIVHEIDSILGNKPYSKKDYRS

Turning to `COc1cccc(/C=N/n2c(C)nc3ccccc32)c1OC`, the cell count in test [1] came to 431. The inhibition was 0.5% (inactive) in test [1], -27.6% (inactive) in test [3], -7.57% (inactive) in test [7] and -59.7% (inactive) in test [8]. In addition, the inhibition of aggregation in test [2] was 32.5% (active). The figures for the nuclei count in test [2] and in test [3] were 84.3% and 123%, respectively. Further, the fluorescence slope in test [4] was -0.391 (inactive). In addition, the NADPH fluorescence slope in test [5] was 3.2e-05 (inactive). For the same compound, the slope in test [6] was 0.00613 (inactive).

`COc1ccc(-c2noc(-c3ccccc3C(=O)NCc3ccco3)n2)cc1`: the cell count in test [1] was 331. Also, the inhibition in test [1] was 9.3% (inactive); in test [3], -64.4% (inactive); in test [7], -8.85% (inactive); in test [8] it was -39.1% (inactive). Further, the inhibition of aggregation in test [2] was -16.3% (inactive). Moreover, the values for the nuclei count in test [2] and in test [3] were 77.4% and 99.2%, respectively. For the same compound, the fluorescence slope in test [4] was -0.592 (inactive). In addition, the NADPH fluorescence slope in test [5] was -4.7e-05 (inactive). Further, the slope in test [6] is 0.00789 (inactive).

Take `CCCCn1c(CNC(=O)CCC)nc2ccccc21`: the cell count in test [1] came to 635. For the same compound, the inhibition in test [1] was 3.9% (inactive); in test [3], -30.1% (inactive); in test [7] it was 5.22% (inactive); in test [8] it was 31.7% (inactive). Besides, the inhibition of aggregation in test [2] is -10.7% (inactive). For the same compound, the nuclei count in test [2] stood at 124%; in test [3], 116%. Moreover, in test [4], the fluorescence slope was -0.565 (inactive). For the same compound, the NADPH fluorescence slope in test [5] was -4.3e-05 (inactive). Besides, in test [6], the slope is 0.00641 (inactive).

Consider `CCc1c(C)c2ccc(OCC(=O)OC)cc2oc1=O`, for which the cell count in test [1] came out at 342. The inhibition is 2.2% (inactive) in test [1], 32.2% (inactive) in test [3], 12.5% (inactive) in test [7] and 18.6% (inactive) in test [8]. In addition, in test [2], the inhibition of aggregation is 9.8% (inactive). The nuclei count in test [2] was 78.5%; in test [3], 97.7%. For the same compound, the fluorescence slope in test [4] is -0.165 (inactive). In test [5], the NADPH fluorescence slope was -1.1e-05 (inactive). In test [6], the slope was 0.00537 (inactive).

Take `Cc1ccc(S(=O)(=O)Cc2ccc(C(=O)N3CCN(Cc4ccccc4)CC3)o2)cc1`: in test [1], the cell count was found to be 760. Moreover, the inhibition in test [1] was -9.8% (inactive); in test [3], -76.2% (inactive); in test [7] it was 10.7% (inactive); in test [8], 37.2% (inactive). In addition, the inhibition of aggregation in test [2] is -10.9% (inactive). The nuclei count is 101% in test [2] and 118% in test [3]. Besides, the fluorescence slope in test [4] is -0.569 (inactive). In test [5], the NADPH fluorescence slope is -1.3e-05 (inactive). In addition, in test [6], the slope was 0.00635 (inactive).

On to `O=P1(O)C=C(c2ccccc2)NC(c2ccccc2)=C1`, for which the cell count in test [1] is 405. Moreover, the inhibition in test [1] was 3.4% (inactive); in test [3], -48% (inactive); in test [7] it was 10.1% (inactive); in test [8], 7.48% (inactive). Moreover, the inhibition of aggregation in test [2] was -6.9% (inactive). Besides, the nuclei count in test [2] amounted to 92.3%; in test [3], 117%. In test [4], the fluorescence slope was -0.35 (inactive). The NADPH fluorescence slope in test [5] is -5e-07 (inactive). The slope in test [6] was 0.00466 (inactive).

Turning to `CC(C)(C)n1ncc2c(=O)n(CC(=O)NCc3ccc(F)cc3)cnc21`, in test [1], the cell count stood at 403. Also, the inhibition in test [1] was 9.3% (inactive); in test [3] it was 18.8% (inactive); in test [7], -15.8% (inactive); in test [8], -46.6% (inactive). For the same compound, in test [2], the inhibition of aggregation is 14.9% (inactive). For the same compound, the nuclei count in test [2] was 95.8%; in test [3], 91.1%. The fluorescence slope in test [4] was -0.367 (inactive). Further, in test [5], the NADPH fluorescence slope was -5.3e-05 (inactive). Moreover, the slope in test [6] is 0.00547 (inactive).

`O=C1CC(C2CCCO2)C(=O)N1Cc1ccccc1` (stereo not drawn): the cell count in test [1] came out at 418. Also, the inhibition is -5.4% (inactive) in test [1], -1.7% (inactive) in test [3], -6.03% (inactive) in test [7] and 10.9% (inactive) in test [8]. Further, the inhibition of aggregation in test [2] is 19% (inactive). The figures for the nuclei count in test [2] and in test [3] were 101% and 125%, respectively. Besides, the fluorescence slope in test [4] was -0.489 (inactive). In addition, the NADPH fluorescence slope in test [5] was -3.7e-05 (inactive). The slope in test [6] is 0.00667 (inactive).
